Source: PubChem BioAssay (National Center for Advancing Translational Sciences (NCATS))
The list is not random: actives were taken first. Their share in the collection is about 11%.
Tau fluor cs: counter-screen for tau fibril formation inhibitors | Potency, µM (doses to about 57.7 µM), for inactives: at the highest dose activity change, negative = decrease | AID 1463 | tau K18 P301L Alexa594 fluorescence, heparin fibrillization | 280,000 tested, 0.93% active; further: potency means the concentration at half of the fitted maximal effect; nearly all actives have a fitted effect of over 55% in size
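Human K18 P301L tau (15 uM unlabeled plus 0.24 uM Alexa 594-labeled, final) in 100 mM sodium acetate pH 7 was mixed with compound and 20 uM heparin and incubated 6 hr at 37 C.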
Tau ThT inhib: tau fibrillization inhibition (ThT binding); P10636; recombinant tau K18 P301L (four-repeat tau fragment), heparin-induced fibrillization, ThT fluorescence; Potency, µM (doses to about 57.4 µM), inactives show top-dose activity, negative = inhibition, most hits filed as inhibitors; 270,000 tested, 2.1% active; AID 1460; further: potency means the concentration at half of the fitted maximal effect; nearly all actives have a fitted effect of over 55% in size
Target sequence (P10636 561-689 P618L limits assumed): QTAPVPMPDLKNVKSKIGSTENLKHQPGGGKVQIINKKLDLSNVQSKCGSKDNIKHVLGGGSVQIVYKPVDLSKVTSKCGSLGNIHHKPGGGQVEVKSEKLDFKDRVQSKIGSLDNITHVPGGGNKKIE
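Heparin-induced (20 uM) aggregation of recombinant human K18 P301L tau, 15 uM unlabeled with 0.24 uM labeled, pH 7 acetate buffer, 6 hr at 37 C with compound. Fibrils quantified by 30 uM ThT fluorescence after 1 hr ambient incubation.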
G9a block: G9a (human) methyltransferase inhibition; Q96KQ7; G9a H3K9 monomethylation, AlphaScreen, 2 h; Potency, µM (doses to about 102 µM), for inactives: at the top dose activity, negative = inhibition, actives largely listed as inhibitors; 350,000 tested, 8.8% active; further: potency means the concentration at half of the fitted maximal effect; nearly all actives have a fitted effect of over 75% in size
Target sequence (Q96KQ7 913-1193 limits assumed): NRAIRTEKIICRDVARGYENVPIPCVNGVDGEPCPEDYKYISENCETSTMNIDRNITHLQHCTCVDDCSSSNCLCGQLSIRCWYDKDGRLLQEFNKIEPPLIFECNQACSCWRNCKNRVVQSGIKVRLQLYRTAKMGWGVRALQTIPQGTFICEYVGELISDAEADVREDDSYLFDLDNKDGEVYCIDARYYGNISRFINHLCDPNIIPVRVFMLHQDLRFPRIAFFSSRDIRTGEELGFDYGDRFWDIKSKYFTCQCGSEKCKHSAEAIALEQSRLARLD
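G9a (20 nM) was preincubated 15 min with compound, then reacted 2 h at room temperature with 500 nM biotin-H3K9 peptide and 20 µM SAM. Monomethyl-H3K9 detected by AlphaScreen using anti-H3K9me1 antibody.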
Tau FP inhib: tau fibrillization inhibition (FP); P10636; K18 P301L tau heparin fibrillization, Alexa594 FP, 6 h; Potency, µM (titrated, usually from 57.7 µM), without a hit: top-dose activity, negative = inhibition, hits mostly inhibitors; 280,000 tested, 0.39% active; AID 1468; further: potency means the concentration at half of the fitted maximal effect; nearly all actives have a fitted effect of over 55% in size
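Read-out: fluorescence polarization of Alexa 594-labeled tau (0.24 uM), 555 nm excitation, 632 nm emission. Mixtures held 15 uM unlabeled K18 P301L, compound and 20 uM heparin, pH 7 acetate buffer, incubated 6 hr at 37 C.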
Coupling enz: inhibits coupling enzyme system, counter-screen for aldolase hits | activity change, negative = inhibition, % at 58.2 µM, hits read low | coupling enzyme system counterscreen, AmpLite Red fluorescence | 290,000 tested, 0.67% active; in the data active means activity change below about -30%
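Counterscreen of the coupled detection system alone, without aldolase: glyceraldehyde-3-phosphate coupling enzymes plus AmpLite Red readout. Compounds at 57.5 uM final, 10 min RT preincubation, 20 min RT reaction, fluorescence 525/598 nm.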
Sfp inh: blocks B. subtilis Sfp PPTase activity | Q9F4F7 | Biochemical Sfp PPTase activity, qHTS | 310,000 tested, 3.5% active | Potency, µM, inactives show largest response in the series, negative = inhibition, most hits filed as inhibitors;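 further: the enzyme is Sfp with the accession as filed and its product quenches rhodamine fluorescence; potency means the concentration at half of the fitted maximal effect; 0% = enzyme reaction without inhibitor and -100% = no enzyme wells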
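Fluorescence-quenching assay with 15 nM Sfp, 5 uM rhodamine-CoA and 12.5 uM BHQ-2-labelled ybbR peptide in pH 7.6 Hepes/MgCl2 buffer. Enzyme was pre-incubated with compound for 15 min at room temperature. Rate was taken from the 30-min fluorescence change (525/598 nm).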
Active calls of the source: *; ? = inconclusive; . = no result shown; [ ] = dose if it differs, or a comment. Unless noted, the call rests on the fitted dose curve; in most records, active means well fitted curve in the direction sought with a large enough effect; inconclusive means small, poorly fitted or top-dose-only effect, or another doubt; inactive means no such curve, though single readings can be large; an effect the other way counts as inactive or inconclusive. Unless noted, on the % scale 0 is the no-effect control and ±100 the full control effect.

SMILES	Tau fluor cs	Tau ThT inhib	G9a block	Tau FP inhib	Coupling enz	Sfp inh
Cc1ccc(N=Nc2c(N)nn3c(N)c(C#N)c(C)nc23)cc1	?	1.41µM*	-39.0%	-9.8%	1.0	-4.8%
COCCN(C(=O)COC(=O)c1cccc2ccccc12)c1c(N)n(Cc2ccccc2)c(=O)[nH]c1=O	.	.	.	.	1.2	-7.1%
Oc1ccc(/C=N/n2cc(-c3ccccc3)[nH]c2=S)cc1	?	10µM*	2.51µM*	2.6%	-0.1	17.8µM*
CCOC(=O)C1=C(CSc2nc(C)ccc2C#N)OC(N)=C(C#N)C1c1cccc(OC)c1OC (stereo unspecified)	-13.2%	-6.7%	7.08µM*	7.2%	-14.5	14.1µM*
O=C(c1ccc2c(c1)[nH]c(=S)n1c3ccccc3nc21)N1CCN(c2cccc(Cl)c2)CC1	-2.7%	6.0%	?	-3.2%	-4.0	-11.9%
COc1ccccc1CNC1CCCc2ccccc21 (stereo unspecified)	.	.	44.7µM*	.	1.5	-10.6%
O=C(CCc1ccc(Oc2cc([N+](=O)[O-])cc([N+](=O)[O-])c2)cc1)Nc1cccc(Cl)c1	-1.6%	2.5%	8.91µM*	4.8%	0.9	2.5%
COc1ccccc1N1CCN(CC2CN3C(=O)N(C)c4ccccc4C3=N2)CC1 (stereo unspecified)	0.4%	-4.0%	-4.1%[59 µM]	8.1%	.	5.9%
O=C(O)CC(C(=O)O)c1ccc(OCCCCOc2ccc(C(CC(=O)O)C(=O)O)cc2)cc1 (stereo unspecified)	.	.	79.4µM*	.	0.8	11.9%
O=C(O)c1ccc(N=Nc2c(O)[nH]c3ccc(Br)cc23)cc1	.	.	8.5%[2.33 µM]	.	-0.2	10µM*
O=C(CC(c1ccccc1)c1ccccc1)Nc1nn[nH]n1	9.5%	11.9%	44.7µM*	-1.8%	14.0	-18.2%
CCCCN(C(=O)c1cc2c(s1)CCC2)c1c(N)n(CCC)c(=O)[nH]c1=O	.	.	44.7µM*	.	.	.
O=C(NC1CCCC1)c1ccc2nc(-c3ccco3)c(-c3ccco3)nc2c1	-2.1%	-2.1%	5.01µM*	2.2%	-30.4*	6.31µM*
O=C(/C=C/c1cccs1)Nc1ccc(N2CCOCC2)c(S(=O)(=O)Nc2ccccc2Cl)c1	?	-4.6%	?	?	-1.2	38.4%
CCCC(C(=O)NC(C)(C)CC)N(Cc1ccco1)C(=O)CNS(=O)(=O)c1ccccc1 (stereo unspecified)	.	.	1.8%	.	0.9	10.2%
NC(=O)c1ccc(NC(=O)COC(=O)c2cc([N+](=O)[O-])ccc2N2CCOCC2)cc1	.	.	12.6µM*	.	.	.
Clc1cccc(-c2nn3c(-c4ccncc4)nnc3s2)c1	-2.5%	-1.3%	26.5%	-0.9%	0.3	9.1%
Clc1cccc(CN2CCC(Cc3ccccc3)CC2)c1	12.6µM*[quencher]	17.8µM*	3.55µM*	-6.0%	-4.1	?
O=C(O)C(NS(=O)(=O)c1ccc(F)cc1)c1ccccc1 (stereo unspecified)	-0.3%	4.5%	-34.6%	-5.7%	-0.7	14.4%
Cc1ccccc1NC(=O)CC1SCCNC1=O (stereo unspecified)	-1.6%	-10.9%	15.5%[59 µM]	-10.2%	-0.9	22.4µM*
Cc1cc(C)n2nc(SCc3cccc(F)c3)nc2n1	.	.	21.8%	.	-0.2	9.0%
O=C(Nc1nc(-c2ccco2)c(-c2ccco2)s1)c1cnccn1	.	.	10µM*	.	.	.
COC(=O)CC1=C(C(=O)OC)C(c2ccncc2)C(C#N)=C(N)O1 (stereo unspecified)	-4.0%	?	?	-13.0%	6.0	20.3%
CN(C)c1ccc(C(CNC(=O)c2ccccc2F)c2c[nH]c3ccccc23)cc1 (stereo unspecified)	?	-13.6%	?	?	-3.6	6.5%
CC1CCN(CCOCCOc2ccc(Cl)cc2Br)CC1	-13.3%	-10.2%	10µM*	0.9%	-2.3	56.2µM*
SMILES	Tau fluor cs	Tau ThT inhib	G9a block	Tau FP inhib	Coupling enz	Sfp inh
O=C(c1ccncc1)N1CCC[C@@]2(CCN(c3ccccn3)C2)C1	.	.	13.1%[12.7 µM]	.	4.1	3.9%
NC(=O)c1ccccc1NC(=O)C1CCCN(c2ncnc3onc(-c4ccc(F)cc4)c23)C1 (stereo unspecified)	-24.5%	-11.9%	-8.2%[59 µM]	-9.5%	.	.
CCOc1ccc(S(=O)(=O)N(C(C)=O)c2ccc3oc(C)c(C(=O)OC)c3c2)cc1	-25.5%	?	0.6%[59 µM]	1.6%	.	.
O=C(O)c1cccc(Nc2cc(Cl)c3nonc3c2[N+](=O)[O-])c1	?	3.55µM*	31.6µM*	2.2%	2.4	-64.9%
COc1cc2nc(=S)n3[nH]c(CCn4c(C)nc5ccccc54)nc3c2cc1OC	4.4%	-2.7%	?	2.9%	-6.0	?
CCOC(=O)C1=C(C)N(CC(C)C)C(=O)/C1=C\c1cccs1	-20.2%	?	.	-3.1%	5.2	-15.8%
CCCCC[C@H](O)/C=C/C=C/C/C=C\CCCC(=O)O	3.6%	-3.9%	.	8.3%	3.4	-5.1%
NC(=O)c1cc(-c2csc(-c3cccnc3)n2)ccc1O	.	.	31.6µM*	.	0.5	?
CN(C)c1cccc(C(=O)NCc2ccc3c(c2)OCO3)c1	.	.	?	.	-0.8	2.5%
O=[N+]([O-])c1ccc(-c2ccc(/C=N/n3cnnc3)o2)c(Br)c1	.	.	50.1µM*	.	-3.8	-0.7%
COc1ccccc1CC(=O)Nc1ccc2c(C)cc(=O)oc2c1	.	.	70.8µM*	.	0.0	12.2%
O=C(NCCc1ccccc1)C(=O)NCC1OCCN1S(=O)(=O)c1cc(F)ccc1F (stereo unspecified)	.	.	.	.	-1.1	9.5%
c1ccc(CCc2nc3ccccc3[nH]2)cc1	-6.8%	-5.6%	4.8%	-3.0%	-0.2	19.3%
Cc1sccc1C1C(C#N)=C(N)SC(N)=C1C#N	?	?	1.12µM*	-6.8%	-20.4	17.8µM*
CCn1c(C)c(C)c2cc(C(=O)NCCN3CCCCCC3)ccc21	.	.	50.1µM*	.	-3.6	-25.0%
O=C(CSc1nnc(CNC(=O)c2ccccc2)o1)NCCc1ccccc1	.	.	.	.	.	6.8%
COc1cccc(-c2csc(NC(C)=O)n2)c1	-0.8%	-11.7%	10µM*	4.8%	-0.6	-13.0%
Cc1ccc2oc(C(=O)NC3CCS(=O)(=O)C3)cc(=O)c2c1 (stereo unspecified)	.	.	-3.0%	.	.	6.6%
c1cncc(-c2nn3c(Cn4nnc5ccccc54)nnc3s2)c1	-12.6%	-16.1%	12.9%[2.33 µM]	-10.0%	-0.6	31.6µM*
